Screening data as filed in PubChem BioAssay.
Only a selection was taken, and hits are over-represented in it overall.
hDAT+cocaine – human DAT dopamine uptake with cocaine, either direction. Q01959. LLC-PK1 hDAT cells, [14C]-dopamine uptake with cocaine IC80; actives deviate in either direction. B-score at 10 µM. actives 1.3% (n = 110,000). AID 449768;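 active = Z score or B-score, a plate-position-corrected score, falls beyond the plate's 99.7% confidence bounds, in either direction; inactive = both scores lie inside the 99.7% bounds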;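 also: scored against the spread of the other compound wells on the same plate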
PKA inh – blocks human protein kinase A activity; P17612; PKA Kemptide phosphorylation, Kinase-Glo ATP luminescence; inhibition, % at 6 µM; actives 0.1% (n = 65,000); AID 524;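 active = inhibition above the screen-wide mean inhibition plus 3 SD, cut at about 21% in these data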
D1 allo mod – allosterically modulates the human D1 dopamine receptor | P21728 | HEK293 D1, CRE-luciferase, dopamine EC30 potentiation; actives deviate in either direction | actives 5.9% (n = 58,000) | B-score at 10 µM | AID 641;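 active = luminescence count or its row- and column-corrected plate score outside the 99.7% band of the plate's sample wells, on either side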
ROCK2 blocker – inhibitors of human Rho kinase 2; purified ROCK2, Kinase-Glo ATP depletion luminescence; inhibition, % at 6 µM; actives 0.35% (n = 60,000);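 active = inhibition above the screen-wide mean inhibition plus 3 SD, cut at about 18% in these data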;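 also: plate controls were DMSO wells for no effect and Y-27632 control wells after no-enzyme background subtraction for full effect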
JNK3 inh – blocks human JNK3 kinase activity | purified JNK3 kinase activity, HTS | inhibition, % at 8 µM | actives 0.61% (n = 60,000) | AID 746; in the data active = inhibition above about 17%;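 also: 0% = DMSO and 100% = reference inhibitor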
D1 mod confirm – confirmation of human D1 dopamine receptor allosteric modulators; luminescence at 10 µM; HEK293 D1 CRE-luciferase, dopamine EC30 potentiation; hits give high values; actives 88% (n = 2,200); shares compounds with D1 allo mod;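 active = luminescence in either of two replicates above the same-plate mean plus 3 SD of the low-dose dopamine control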
D1 ag no DA – activates D1 CRE-luciferase signal without dopamine present; shares compounds with D1 allo mod; HEK293 D1 CRE-luciferase, luminescence, no dopamine; hits give high values; luminescence at 10 µM; actives 0.8% (n = 1,900); in the data active = luminescence above about 3900
Isoprot counter – isoproterenol response counter-screen activity for D1 modulators | shares compounds with D1 allo mod | HEK293 D1 CRE-luciferase, isoproterenol EC30 counter-screen | calls only at 10 µM | actives 63% (n = 2,200) | AID 647;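 active = luminescence in either replicate above plate mean of wells with a partly effective reference agonist dose plus 3 SD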;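 also: isoproterenol raises cAMP through native beta-adrenoceptor Gs so signal bypasses D1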
* marks the source's active call; other numbers are inactive results; i = inactive; / = no result given; + = active, no number.

SMILES	hDAT+cocaine	PKA inh	D1 allo mod	ROCK2 blocker	JNK3 inh	D1 mod confirm	D1 ag no DA	Isoprot counter
CC1CCC(NC(=O)N(CCCl)N=O)CC1 (configuration not stated)	-1.1	/	/	/	/	/	/	/
COc1ccc(S(=O)(=O)N2CCN(c3ccccn3)CC2)cc1OC	0.52	10	5.3*	4	-2	6880*	/	i
COc1ccc(CCNS(=O)(=O)c2ccccc2)cc1OC	0.06	-4	4.2*	-3	-6	15812*	2400	+
Cn1nc(-c2ccc(Cl)cc2)c2cc(C(=O)NCCCN3CCOCC3)sc21	-0.46	3	-0.44	-2	-2	/	/	/
Cc1cc(NC(=O)c2cc(S(=O)(=O)N3CCCCC3)ccc2C)n(-c2ccccn2)n1	1.1	2	21*	1	6	16476*	1732	+
C#CCOCCOCCOCCNc1nc(N2CCN(C(=O)C([C@@H](C)CC)n3cc(C(N)Cc4ccc(O)cc4)nn3)CC2)nc(N2CCN(C(=O)[C@H](CCC(=O)O)n3cc(C(N)CO)nn3)CC2)n1 (some centres not stated)	-0.12	/	/	/	/	/	/	/
C#CCNC(=O)C1=C[C@H](c2ccc(Br)cc2)[C@@H](CCCO)[C@H](OCC)O1	1.8	/	/	/	/	/	/	/
O=S(=O)(c1ccccc1)c1cnc(-c2cccnc2)nc1-c1ccc(Cl)c(Cl)c1	0.03	/	/	/	/	/	/	/
CN(C)CCNc1oc(-c2ccccc2F)nc1C#N	-0.13	-5	3.1	1	0	/	/	/
Cc1cc(=O)n2nc(N3CCC(C(=O)NCCC4=CCCCC4)CC3)sc2n1	/	9	0.34	2	-5	/	/	/
CN(C)S(=O)(=O)c1ccc(C(=O)OCn2nnc3ccccc3c2=O)cc1	0.46	/	/	/	/	/	/	/
COc1ccc(C(=O)Nc2ccncc2)cc1OC	0.042	8	13*	14	2	20440*	/	+
CN1CCN(C(=O)c2cn(-c3ccccc3)nc2-c2cccnc2)CC1	0.023	/	/	/	/	/	/	/
COC(=O)c1cc(NC(=O)CCc2c(C)nc3ncnn3c2C)cc(C(=O)OC)c1	0.42	-3	5.2*	-3	2	5564	/	i
Nc1nc(Cl)nc2c1ncn2[C@@H]1O[C@H](CO)[C@@H](O)[C@H]1O	-0.57	2	24*	8	7	16252*	5660*	+
COc1ccc(CCN2CCCn3c2nc2c3c(=O)n(Cc3ccccc3F)c(=O)n2C)cc1OC	0.74	2	6.3*	0	7	17816*	1740	i
CC(Nc1ccccc1)C(=O)Nc1ccc(F)cc1 (configuration not stated)	-0.24	/	/	/	/	/	/	/
C=CCCC(=O)Nc1nc(C)c(-c2csc(Nc3ccccc3OC)n2)s1	1.4	/	/	/	/	/	/	/
N#Cc1nc(-c2ccccc2Cl)oc1NCC1CCCO1 (configuration not stated)	0.51	-3	5.7*	2	5	10656*	1604	+
CCCCCCCCOC(=O)CCn1[nH]c(=O)c2ccccc2c1=O	-0.029	/	/	/	/	/	/	/
O=c1c2ccccc2nc(SCc2cn3ccsc3n2)n1-c1ccccc1F	0.00018	16	5.7*	4	11	14876*	1836	+
CCCN(C#N)c1nc(NCC)nc(NC(C)C)n1	0.16	2	17*	-3	5	24080*	1560	+
Cc1nn(C)c(C)c1CN(C)C(=O)CCCC(=O)O	0.088	/	/	/	/	/	/	/
CCOC(=O)c1cc(CN2CCOCC2)oc1-c1ccccc1	-0.1	2	4*	-1	11	12300*	1700	+
COc1ccc2nc(SCC(=O)N3CCCCCC3)c(C#N)cc2c1	0.34	-3	3.5*	3	-3	10688*	1852	i
SMILES	hDAT+cocaine	PKA inh	D1 allo mod	ROCK2 blocker	JNK3 inh	D1 mod confirm	D1 ag no DA	Isoprot counter
COc1cccc(/C=N/n2c(N)nc3ccccc32)c1OC	0.018	/	/	/	/	/	/	/
CCC(C)c1cc(S(=O)(=O)N2CCOCC2)ccc1OC (configuration not stated)	0.028	4	9.5*	-2	1	11376*	/	+
CCOc1ccc(-c2cc3nc(C4CCN(C(=O)OC(C)(C)C)CC4)c(C(=O)O)cn3n2)cc1	3.4*	-2	13*	1	-6	13012*	1592	+
CCn1c(-c2ccsc2)nc2c1c(=O)[nH]c(=O)n2Cc1ccccc1	2.3	-2	6.3*	4	1	16576*	1684	+
COc1ccc(Nc2ncc3c(n2)CC(c2ccc(OC)cc2)CC3=O)cc1 (configuration not stated)	1	7	7.5*	1	4	11768*	1536	+
Cn1c(/C(C#N)=C/C2CC=CCC2)nc2ccccc21 (configuration not stated)	-0.53	3	3.8*	1	3	9264*	1596	i
CCOC(=O)/C=C1\NC(C)(C)Cc2cc(OC)c(O)cc21	-0.27	1	4*	5	1	8420*	1572	i
Cc1ccc(CNC(=O)CSc2c3c(nc4cc(Cl)ccc24)CCCC3)o1	-0.045	/	/	/	/	/	/	/
c1cncc(-c2nnc(-c3cccs3)o2)c1	-0.19	10	0.11	/	/	/	/	/
Cc1cc2n(n1)C(c1ccc3c(c1)OCO3)Nc1ccccc1-2 (configuration not stated)	-0.36	-10	11*	-6	-2	17556*	/	+
COc1ccc(-n2c(Cc3cccn3C)nnc2SCC(=O)Nc2ccc(C)cc2C)cc1	-0.61	-3	17*	-2	4	4936	1328	i
COC(=O)c1ccc(OCC(O)CN2C(=O)NC(C)(C)C2=O)cc1 (configuration not stated)	0.2	6	5.8*	6	3	6500*	/	i
COC(=O)c1sc2ccccc2c1C(=O)OC	0.53	1	10*	3	1	9140*	1712	i
COc1ccc(N2CCN(CCNC(=O)CCCn3c(=O)[nH]c4cc(Cl)ccc4c3=O)CC2)cc1	-1.1	-3	-2	/	/	/	/	/
Cc1ccc(S(=O)(=O)NCCNC(=O)N2CCOCC2)cc1	1.5	3	0.21	/	/	/	/	/
Cc1cc(C)c(S(=O)(=O)NCC23C=CC(O2)C2C(=O)N(c4ccccc4)C(=O)C23)c(C)c1 (configuration not stated)	0.079	/	/	/	/	/	/	/
CCn1c(-c2ccccc2Cl)nn(CC(=O)Nc2ccc(OC)cc2)c1=S	2.2	/	/	/	/	/	/	/
Cc1cc2c(cc1C)N(CC(=O)N1CCCC1)C(=O)CC(c1ccccc1)=N2	0.54	11	0.057	/	/	/	/	/
C/C=C/CSc1nc2c(c(=O)[nH]c(=O)n2C)n1CCC	-1.3	10	14*	4	0	14660*	1456	+
CCc1c(C)sc(NC(=O)c2cccs2)c1C(=O)OC(C)C	-0.72	6	1	1	-1	/	/	/
Cc1cc(-c2ccccc2)nc2cc(C(N)=O)nn12	-0.064	8	9.4*	11	-4	9500*	1480	+
